Measured values published in PubChem BioAssay (NCATS).
Records with an inconclusive call do not appear. Unmarked numbers belong to inactive results. Calls of active or inactive are those of the source. The call rests on the fitted dose curve; in most records, active means well fitted activation curve with a large enough effect; inconclusive means small, poorly fitted or top-dose-only effect, or effect the other way; inactive means flat fitted curve, though single readings scatter.
Potency means the concentration at half of the fitted maximal effect.

Experiment: Cellular Toxicity (caspase-3) NIH 3T3 (AID 666);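 further: caspase signal read after 16 h compound exposure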;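 on caspase-3 activation: 0% = DMSO basal and 100% = 100 µM tamoxifen stimulation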
Conditions: NIH 3T3 caspase-3 activation, apoptosis/toxicity; series mostly up to 92.2 µM; caspase-3 activation: at the top concentration
Source text: NIH Chemical Genomics Center [NCGC]
NIH Molecular Libraries Screening Centers Network [MLSCN]
National Institutes of Environmental Health Sciences [NIEHS]
National Toxicology Program [NTP]
We have developed a 1536-well cell-based assay for quantitative high throughput screening (qHTS) against a number of cell lines to determine in vitro caspase 3/7 of small molecules. This particular assay uses the NIH 3T3 cell line which is derived from mouse fibroblasts.
NCGC Assay Protocol Summary:
The Caspase-Glo 3/7 assay (Promega) is a homogeneous method to measure caspase-3 and caspase-7 activities in cultured cells. The quantitation of caspase 3/7 activity is based on the cleavage of a peptide-aminoluciferin substrate. After caspase cleaves the substrate the free aminoluciferin is liberated and serves as the substrate of luciferase, which generates the light. The luminescent signal is proportional to amount of caspase 3/7 activity present.
Using the Caspase-Glo 3/7 assay, the amount of caspase 3/7 activity was measured in the NIH 3T3 cell line with complete culture medium following compound treatment for 16 hours. The assay was performed in opaque white 1536-well plates. In the screen, tamoxifen and doxorubicin were used as positive controls. Library compounds were measured for their ability to cause the activation of caspase 3/7 in the cell line, as reflected by an increase in luminescence signal, in a concentration-dependent manner. Data were normalized to the controls for basal activity (DMSO only) and 100% stimulation (100 uM tamoxifen). AC50 values were determined from concentration-response data modeled with the standard Hill equation.
qHTS protocol for caspase 3/7 assay in NIH 3T3 cells
[Step] [Parameter] [Value] [Description]
1. Reagent; 5 uL; 1000 NIH 3T3 cells/well
2. Time; 5 hr; 37 °C incubation
4. Controls; 23 nL; Tamoxifen 0.23 uM to 100 uM & Doxorubicin 7.0 pM to 100 uM
5. Time; 16 hr; 37 °C incubation
6. Reagent; 5 uL; Caspase-Glo 3/7 reagent
7. Time; 20 min; Room Temperature
8. Detection; Luminescence; Viewlux plate reader
Keywords: caspase 3/7, apoptosis, NIH 3T3 cell line, luminescence, NTPHTS, NTPHTS_NCGC, NIEHS, EPA, DSSTox, MLSMR, MLSCN, NIH Roadmap, qHTS, NCGC
For Cc1noc(NS(=O)(=O)c2ccc(N)cc2)c1C, the “caspase-3 activation” value was -2.58%. In the case of NC(N)=NC(N)=NCCc1ccccc1, the “caspase-3 activation” value is reported as -4.87%. For Cc1cc(NS(=O)(=O)c2ccc(N)cc2)no1, the “caspase-3 activation” value was 0.333%. In the case of N=C(N)c1ccc(OCCCCCOc2ccc(C(=N)N)cc2)cc1, the “caspase-3 activation” value is reported as -2.2%. For CC[C@H](C)C(=O)O[C@H]1C[C@@H](C)C=C2C=C[C@H](C)[C@H](CC[C@@H]3C[C@@H](O)CC(=O)O3)[C@H]21, the “caspase-3 activation” value was 7.71%. With CCc1cc(C(N)=S)ccn1 the “caspase-3 activation” value was -16.1%. In the case of CC1=NN(c2ccccc2)C(=O)C1, the “caspase-3 activation” value is reported as -0.0813%. In the case of CN(C)c1ccc(C(=C2C=CC(=[N+](C)C)C=C2)c2ccc(N(C)C)cc2)cc1, the Potency is reported as 31.6 µM (active). For CC(=O)[C@H]1CC[C@H]2[C@@H]3CCC4=CC(=O)CC[C@]4(C)[C@H]3CC[C@]12C, the Potency was “inactive”. In the case of COc1ccc2cc3[n+](cc2c1OC)CCc1cc2c(cc1-3)OCO2, the “caspase-3 activation” value is reported as -10.2%. With Cc1nnc(NS(=O)(=O)c2ccc(N)cc2)s1 the “caspase-3 activation” value was -3.86%. In the case of C[C@]12C=CC(=O)C=C1CC[C@@H]1[C@@H]2C(=O)C[C@@]2(C)[C@H]1CC[C@]2(O)C(=O)CO, the “caspase-3 activation” value is reported as -0.715%. For NNC(=O)c1ccncc1, the “caspase-3 activation” value was -2.1%. With O=C(N[C@H](CO)[C@H](O)c1ccc([N+](=O)[O-])cc1)C(Cl)Cl the “caspase-3 activation” value was -3.48%. In the case of Cc1ncc([N+](=O)[O-])n1CCO, the “caspase-3 activation” value is reported as -0.725%. With Cc1ccnc2c1NC(=O)c1cccnc1N2C1CC1 the “caspase-3 activation” value was 2.1%. With O=C(O)c1cc(=O)[nH]c(=O)[nH]1 the “caspase-3 activation” value was -2.3%.
